Calls of active or inactive are those of the source. Rule for the calls: active = hit-call score of the fitted dose curve at least 0.9, where 1 is the maximum; inactive = score below 0.9.
Key:
[1] = UKN5_HCS_SBAD2_cell_viability: Viability Assessment in the University of Konstanz (UKN) Leist Lab Neurite Outgrowth Assay in human iPSC-derived immature Dorsal Root Ganglia Neurons (UKN5) (AID 2284056)
In short: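 iPSC-derived immature peripheral neurons (SBAD2) seeded on Matrigel with CHIR99021, SU5402 and DAPT, dosed 1 h later for 24 h. Viability from Hoechst H-33342 and calcein-AM live staining, high-content imaging; bidirectional fit versus DMSO.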

[2] = UKN5_HCS_SBAD2_neurite_outgrowth: University of Konstanz (UKN) Leist Lab Neurite Outgrowth Assay in human iPSC-derived immature Dorsal Root Ganglia Neurons (UKN5) (AID 2284070); conditions: actives raise or lower the signal
In short: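 SBAD2 iPSC-derived immature peripheral neurons on Matrigel, 100.000 cells/cm2, medium with CHIR99021 (1.5 uM), SU5402 (5 uM), DAPT (5 uM); compound added 1 h post-seeding for 24 h. Calcein-AM neurite area by high-content imaging; Hoechst H-33342 viability; bidirectional fit vs DMSO.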

[3] = UKN2_HCS_IMR90_neural_migration: University of Konstanz (UKN) Leist Lab Neural Crest Cell Migration Assay in human induced IMR90 Pluripotent Stem Cells (UKN2) (AID 2284204); conditions: actives raise or lower the signal
In short: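 Migration of human IMR90-derived neural crest cells into a stopper-defined gap is imaged after 24 h chemical treatment. Activity is fitted bidirectionally relative to DMSO.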

[4] = UKN4_HCS_LUHMES_neurite_outgrowth: University of Konstanz (UKN) Leist Lab Neurite Outgrowth Assay in human LUHMES cells (UKN4) (AID 2284206); conditions: actives raise or lower the signal
In short: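 Human LUHMES neuronal precursors, differentiated 2 days then replated without cAMP and GDNF, exposed to compounds for 24 h. Neurite area imaged by high-content microscopy after calcein-AM live staining; Hoechst H-33342 for viability; bidirectional fit versus DMSO.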

[5] = UKN4_HCS_LUHMES_cell_viability: Viability Assessment in the University of Konstanz (UKN) Leist Lab Neurite Outgrowth Assay in human LUHMES cells (UKN4) (AID 2284232)
In short: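 LUHMES precursors differentiated 2 days, replated at 30000 cells/well without cAMP/GDNF, then compound-treated 24 h. Viability from Hoechst H-33342 and calcein-AM live staining (30 min) by high-content fluorescence imaging; bidirectional fit versus DMSO.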

[6] = UKN2_HCS_IMR90_cell_viability: Viability Assessment in the University of Konstanz (UKN) Leist Lab Neural Crest Cell Migration Assay in human induced IMR90 Pluripotent Stem Cells (UKN2) (AID 2284233);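 note: viability of neural crest cells differentiated from IMR90 iPSC measured by calcein-AM fluorescence imaging; cells exposed to compound for 24 h after a 24 h migration phase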
In short: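 Human IMR90-derived neural crest cells were allowed to migrate for 24 h into a cell-free zone, then exposed to test chemicals for 24 h. Calcein-AM and Hoechst staining with high-content imaging gave viability, analysed against DMSO baseline.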

Measured: outcome

Cc1ccccc1
inactive: all assays above
